# Records with an inconclusive call do not appear. Where a call stands in place of a potency, no number is given. Calls of active or inactive are those of the source. The call rests on the fitted dose curve; in most records, active means well fitted activation curve with a large enough effect; inconclusive means small, poorly fitted or top-dose-only effect; inactive means no such curve, though single readings can be large or run the other way.
# Experiment: qHTS assay for re-activators of p53 using a Luc reporter: Hit Validation with no p53 Expressed
# Conditions: p53-null cells, luciferase reporter counter-screen; series mostly up to 46.1 µM
# Outline: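 Counter-screen of primary hits in a cell line not transfected with p53, in Opti-MEM with 10% FBS; compounds at several concentrations (10 mM stock, 1:5; top 46.1 µM in well), 24 h at 37 deg C, 5% CO2. Luminescence read after 10 min with Amplite reagent.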
# Potency means the concentration at half of the fitted maximal effect.
row,SMILES,Potency
1,Cc1ccc2nc(NC(=O)c3ccc(Cl)s3)sc2c1,inactive
2,CCOc1ccc2c(c1)C(=NNC(=O)c1ccncc1)c1cc(OCC)ccc1-2,inactive
3,CCOc1ccc2cc(C#N)c(SCC(=O)OC)nc2c1,inactive
4,Cc1cc(C)c2nc(NNC(=O)c3ccc(S(=O)(=O)N4CCc5ccccc5C4)cc3)sc2c1,inactive
5,CN(C)c1ccc(/C=N/Nc2nncc3ccccc23)cc1,inactive
6,Cc1sc2nc(CSC(C)C(=O)Nc3ccccn3)[nH]c(=O)c2c1C (stereo not given),inactive
7,Cc1cc(C(=O)Nc2nc3c(s2)CCCC3)cs1,inactive
8,O=C(/C=C/c1ccc([N+](=O)[O-])s1)N1CCCCC1,inactive
9,O=[N+]([O-])c1ccc(Cl)cc1Sc1nc2ccccc2o1,inactive
10,CCN(Cc1ccccc1)C(=O)CN1C(=S)NC(C)(C)CC1C (stereo not given),inactive
11,CCc1ccc2c(CN(CC)Cc3nc4ccccc4c(=O)[nH]3)cc(=O)oc2c1,inactive
12,CCCCNc1ncnc2c1cnn2-c1ccccc1,inactive
13,CCOC(=O)c1c(NC(=O)CN2CCCc3ccccc32)sc(C)c1C,inactive
14,CC(C)(C)NC(=O)CSC(=Nc1ccccc1F)NC#N,inactive
15,C/C(=N\NC(=S)NC(C)C)c1ccc(Cl)s1,inactive
16,O=C(N/N=C/c1ccccc1O)C1CC(=O)N(c2ccc(Cl)cc2)C1 (stereo not given),inactive
17,C/C(=N/NC(=S)Nc1ccccc1)c1ccc2c(c1)OCO2,inactive
18,COc1ccc(NC(=O)COC(=O)C23CC4CC(CC(O)(C4)C2)C3)cc1Cl,inactive
19,Cc1cc(=O)[nH]c(N/N=C/c2ccccn2)n1,inactive
20,CC12CN(C(=O)c3cccc([N+](=O)[O-])c3)C3(C#N)CC1CCC23C (stereo not given),inactive

row,SMILES,Potency
1,O=C(CN1C(=O)COc2ccccc21)Nc1ccc(F)cc1,inactive
2,Cc1ccc(C(=O)Nc2ccc(Cl)cn2)cc1,inactive
3,CC1(C)NC(=O)N(CC(=O)N2CCN(S(=O)(=O)c3ccccc3C(F)(F)F)CC2)C1=O,inactive
4,Clc1cccc(N/N=C(\Cc2nc3ccccc3[nH]2)c2ccccc2)c1,inactive
5,Cc1cccc2nc(CNc3ccc(F)cc3)cn12,inactive
6,COc1ccc(-n2cnc3c(cnn3CCC#N)c2=N)cc1,inactive
7,Cc1cc(C(=O)Nc2ccc(Br)cn2)sc1C,inactive
8,Clc1cccc(Cl)c1CSc1nnc2ccccn12,inactive
9,COc1ccc(CCC(=O)NC(C)C2CCCO2)cc1 (stereo not given),inactive
10,COc1ccc2nc(SCc3ccccc3)nc(C)c2c1,inactive
11,S=c1[nH]nc(-c2ccco2)n1Cc1ccccc1,inactive
12,CS(=O)(=O)n1nc(-c2ccc(Cl)cc2)nc1SCc1ccccc1,inactive
13,COCCSc1ccccc1C(=O)Nc1cc(C)ccn1,inactive
14,CN(C(=O)CSc1nnc(-c2ccco2)o1)C1CCCCC1,inactive
15,C=C[C@@H]1c2cc(C)ccc2N(S(=O)(=O)c2ccc(C)cc2)[C@H](c2ccccc2C(F)(F)F)C1(C#N)C#N,inactive
16,O=C(NCCC1=CCCCC1)c1ccc([N+](=O)[O-])cc1,inactive
17,Cn1c(-c2ncc(F)cc2F)cc2onc(-c3c(F)cccc3Cl)c2c1=O,inactive
18,CCOC(=O)N/N=C\c1ccc(C)s1,inactive
19,CC(=O)c1ccc(N2Cc3ccccc3C2=NC(=O)c2cccs2)cc1,10.3 µM (active)
20,O=C(N/N=C\c1cc(Cl)ccc1O)c1ccc(S(=O)(=O)N2CCCCC2)cc1,inactive

# Source: PubChem BioAssay AID624331 (National Center for Advancing Translational Sciences (NCATS), 2012)
